Values joined by “and” are separate entries in the source; they are usually repeats but may differ in a detail not shown here. Identical values can stand only once. Records with an inconclusive call do not appear. Active and inactive are the calls of the source. The call rests on the fitted dose curve; in most records, active means well fitted activation curve with a large enough effect; inconclusive means small, poorly fitted or top-dose-only effect; inactive means flat fitted curve, though single readings scatter.
Assay: qHTS assay for environmental chemicals that activate the Aryl hydrocarbon Receptor (AhR) signaling pathway (AID 651777); further: % of control where 0% means no effect; nearly all actives have a fitted effect of over 15% in size
Settings: 1A2-DRE human hepatoma cells, luciferase, 24 h; activation: hits give high values
Method in brief: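 Induction of CYP1A2 transcription through AhR is detected by luciferase in 1A2-DRE hepatoma cells. Compounds or DMSO act for 24 hr at 37 C before a 30 min One-Glo step at room temperature.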

Row | Structure (SMILES) | activation
1 | ClC1=C(Cl)[C@]2(Cl)[C@@H]3[C@@H]4C[C@@H]([C@H]5O[C@@H]45)[C@@H]3[C@@]1(Cl)C2(Cl)Cl | -1.01% (inactive)
2 | Clc1cnc(Oc2ccc(Oc3ncc(Cl)cc3Cl)cc2)c(Cl)c1 | 0.838% (inactive)
3 | CCCCCCCCCCCCCCCC[N+](C)(C)C | 0.975% (inactive) and 0.339% (inactive)
4 | O=S(=O)(O)C(F)(F)C(F)(F)C(F)(F)C(F)(F)C(F)(F)C(F)(F)C(F)(F)C(F)(F)F | 1.49% (inactive) and 0.543% (inactive)
5 | O=C(Nc1ccccc1-c1ccc(Cl)cc1)c1cccnc1Cl | 0.984% (inactive)
6 | C=CCC1=C(C)C(OC(=O)C2C(C=C(C)C)C2(C)C)CC1=O (stereo not given) | 0.269% (inactive) and 0.976% (inactive)
7 | O=S(=O)(O)C(F)(F)C(F)(F)C(F)(F)C(F)(F)F | 1.87% (inactive) and 3.11% (inactive)
8 | CC(C)(C)C(O)C(Oc1ccc(Cl)cc1)n1cncn1 (stereo not given) | 5.62% (inactive)
9 | CS(=O)(=O)c1ccc(C(=O)C2C(=O)CCCC2=O)c([N+](=O)[O-])c1 | 3.32% (inactive)
10 | COc1nn(CSP(=S)(OC)OC)c(=O)s1 | -1.09% (inactive)

Reference: PubChem BioAssay (NCATS)
